Results taken from PubChem BioAssay (Tox21).
Values joined by “and” are separate entries in the source; they are usually repeats but may differ in a detail not shown here. Equal entries are not always repeated. Values without a mark were called inactive. Records with an inconclusive call do not appear. Active and inactive are the calls of the source. The call rests on the fitted dose curve.

Target: Acetylcholinesterase (Homo sapiens) (UniProt P22303)
Experiment: Acetylcholinesterase (AChE) small molecule antagonists: fluorescence cell-based qHTS assay (AID 1347398); further: nearly all actives have a fitted effect of over 50% in size; further: potency means the concentration at half of the fitted maximal effect
Conditions: SH-SY5Y cells; Potency: AChE activity; outcome: AChE activity; series mostly up to 115 µM; activity change, negative = inhibition: at the top concentration
Method in brief: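 Read-out is Thiolite Green fluorescence at Ex/Em = 490/520 nm, formed by reaction with thiocholine released when cellular AChE in SH-SY5Y cells hydrolyzes acetylthiocholine. Compounds were preincubated 30 min at 37 C before substrate.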
On the % scale 0 is the no-effect control and ±100 the full control effect.

Acetylcholinesterase (Homo sapiens), sequence (P22303 whole entry, looked up): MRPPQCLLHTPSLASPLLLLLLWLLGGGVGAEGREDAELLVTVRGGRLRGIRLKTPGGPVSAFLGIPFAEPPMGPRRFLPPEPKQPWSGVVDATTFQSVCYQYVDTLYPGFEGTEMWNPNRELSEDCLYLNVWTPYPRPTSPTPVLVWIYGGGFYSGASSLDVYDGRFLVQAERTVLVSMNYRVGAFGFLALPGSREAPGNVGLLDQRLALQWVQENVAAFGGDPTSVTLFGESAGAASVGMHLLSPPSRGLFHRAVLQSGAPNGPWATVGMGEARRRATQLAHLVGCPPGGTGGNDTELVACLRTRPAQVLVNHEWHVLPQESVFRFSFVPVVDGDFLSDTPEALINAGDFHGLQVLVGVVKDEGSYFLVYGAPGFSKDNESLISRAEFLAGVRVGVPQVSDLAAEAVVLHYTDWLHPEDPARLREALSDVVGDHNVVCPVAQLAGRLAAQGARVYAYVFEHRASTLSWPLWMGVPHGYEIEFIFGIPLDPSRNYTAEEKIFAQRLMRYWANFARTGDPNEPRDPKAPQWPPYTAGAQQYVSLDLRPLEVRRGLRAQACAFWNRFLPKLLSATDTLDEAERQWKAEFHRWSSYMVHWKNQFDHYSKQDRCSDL

Row | SMILES | activity change, negative = inhibition | Potency
1 | COC(OC)OC | -0.843% | –
2 | COc1ccc(C(=O)c2ccc(C)cc2)c(O)c1 | -18.7% | –
3 | CCCCCC1Nc2cc(C(F)(F)F)c(S(N)(=O)=O)cc2S(=O)(=O)N1 (stereo unspecified) | – | 9.77 µM (active)
4 | NC(=NCCCCCCN=C(N)/N=C(\N)Nc1ccc(Cl)cc1)/N=C(\N)Nc1ccc(Cl)cc1 | – | 11.1 µM (active) and 17.7 µM (active) and 16.2 µM (active)
5 | CCCCCCCCOC(=O)c1ccc(O)cc1 | – | inactive
6 | O=C(O)O | 2.47% [at 10.5 µM] | –
7 | C=CC(C)(O)CCC=C(C)C (stereo unspecified) | – | inactive
8 | CC1COC(=O)O1 (stereo unspecified) | – | inactive
9 | N#CCC(=O)O | – | inactive
10 | NS(=O)(=O)c1cc2c(cc1Cl)NC(C1CC3C=CC1C3)NS2(=O)=O (stereo unspecified) | -9.86% [at 53.7 µM] | –
11 | Nc1ccncc1N | -9.36% [at 53.7 µM] | –
12 | O=S(=O)(O)c1cc(S(=O)(=O)O)c2c(N=Nc3ccccc3)c(O)ccc2c1 | -21.1% | –
13 | CCc1cccc(CC)c1 | 0.24% | –
14 | CC(=O)Nc1ccc(OCC(O)CNC(C)C)cc1 (stereo unspecified) | 6.91% [at 53.7 µM] | –
15 | CCC(C)OC(=O)c1ccc(O)cc1 (stereo unspecified) | – | inactive
16 | Nc1cc(Cl)c(-c2cc(Cl)c(N)cc2Cl)cc1Cl | – | inactive
17 | CC1(C)CO[C@@H](CC(=O)O)CN1 | 4% [at 53.7 µM] | –
18 | COc1ccc2cc1Oc1cc3c(cc1OC)CC[N+](C)(C)[C@H]3Cc1ccc(cc1)Oc1c(OC)c(OC)cc3c1[C@@H](C2)[N+](C)(C)CC3 | -13.1% [at 53.7 µM] | –
19 | CCCCCCCCCCCC(=O)OC | – | inactive

Row | SMILES | activity change, negative = inhibition | Potency
20 | [Cl][Sc]([Cl])[Cl] | 3.7% | –
21 | CC(C)OC(C)C | -6.46% | –
22 | CCN(CC)c1ccc(C(=O)c2ccccc2C(=O)O)c(O)c1 | – | inactive
23 | O=C1c2ccccc2C(=O)C1c1nc2ccccc2c(Br)c1O | 0.315% | –
24 | CC(=O)[C@H]1CC[C@H]2[C@@H]3CCC4=CC(=O)CC[C@]4(C)[C@H]3CC[C@]12C | – | 28.1 µM (active) and 31.7 µM (active)
25 | CN(C)c1ccncc1 | -6.62% | –
26 | COCCOCC(OC)OC | 4.26% [at 53.7 µM] | –
27 | O=C(O)CNCC(=O)O | -0.972% [at 10.5 µM] | –
28 | CCc1cccc(O)c1 | – | inactive
29 | CC(=O)OC1CCCCC1 | -7.94% | –
30 | O=C(NOCC1CC1)c1ccc(F)c(F)c1Nc1ccc(I)cc1Cl | -7.83% [at 53.7 µM] | –
31 | C1CSCCS1 | -1.09% | –
32 | CCN=C1C=CC(=C(c2ccc(N(CC)CC)cc2)c2ccc(N(CC)CC)cc2)c2ccccc21 | – | 39.7 µM (active)
33 | CC(C)=CC1CC(C)CCO1 (stereo unspecified) | -9.72% | –
34 | O=[N+]([O-])c1ccc(CCO)cc1 | 0.753% | –
35 | CC(CCc1ccc(O)cc1)NCCc1ccc(O)c(O)c1 (stereo unspecified) | -17.1% [at 53.7 µM] | –
36 | Cc1ccc(C)o1 | 0.0157% | –
37 | Nc1ccccc1Nc1ccccc1 | -24% | –

Target: Acetylcholinesterase (Homo sapiens) (UniProt P22303)
Experiment: Acetylcholinesterase (AChE) small molecule antagonists: enzyme-based qHTS assay with human liver microsomes (AID 1347399); further: nearly all actives have a fitted effect of over 60% in size
Conditions: Potency: qHTS inhibition; outcome: qHTS inhibition; series mostly up to 115 µM; activity change, negative = inhibition: at the top concentration
Method in brief: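 Recombinant human AChE (50 mU/mL in the enzyme mix) and human liver microsomes (0.25 mg/mL final) were preincubated with compound and NADPH (0.25 mg/mL final) for 30 min at 37 C. Acetylthiocholine/DTNB was then added; thiocholine was read colorimetrically after 10 min at room temperature.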

Row | SMILES | activity change, negative = inhibition | Potency
38 | COC(OC)OC | -0.838% | –
39 | COc1ccc(C(=O)c2ccc(C)cc2)c(O)c1 | 1.35% | –
40 | CCCCCC1Nc2cc(C(F)(F)F)c(S(N)(=O)=O)cc2S(=O)(=O)N1 (stereo unspecified) | -15% [at 53 µM] | –
41 | NC(=NCCCCCCN=C(N)/N=C(\N)Nc1ccc(Cl)cc1)/N=C(\N)Nc1ccc(Cl)cc1 | – | inactive
42 | CCCCCCCCOC(=O)c1ccc(O)cc1 | – | inactive
43 | O=C(O)O | -6.48% [at 10.5 µM] | –
44 | C=CC(C)(O)CCC=C(C)C (stereo unspecified) | – | inactive
45 | CC1COC(=O)O1 (stereo unspecified) | – | inactive
46 | N#CCC(=O)O | – | inactive
47 | NS(=O)(=O)c1cc2c(cc1Cl)NC(C1CC3C=CC1C3)NS2(=O)=O (stereo unspecified) | 0.0965% [at 53 µM] | –
48 | Nc1ccncc1N | 2.52% [at 53 µM] | –
49 | O=S(=O)(O)c1cc(S(=O)(=O)O)c2c(N=Nc3ccccc3)c(O)ccc2c1 | – | inactive
50 | CCc1cccc(CC)c1 | -0.162% | –
51 | CC(=O)Nc1ccc(OCC(O)CNC(C)C)cc1 (stereo unspecified) | -7.57% [at 53 µM] | –
52 | CCC(C)OC(=O)c1ccc(O)cc1 (stereo unspecified) | – | inactive
53 | Nc1cc(Cl)c(-c2cc(Cl)c(N)cc2Cl)cc1Cl | – | inactive
54 | CC1(C)CO[C@@H](CC(=O)O)CN1 | 0.672% [at 53 µM] | –
55 | COc1ccc2cc1Oc1cc3c(cc1OC)CC[N+](C)(C)[C@H]3Cc1ccc(cc1)Oc1c(OC)c(OC)cc3c1[C@@H](C2)[N+](C)(C)CC3 | 0.295% [at 53 µM] | –
56 | CCCCCCCCCCCC(=O)OC | – | inactive
57 | [Cl][Sc]([Cl])[Cl] | 0.534% | –

Row | SMILES | activity change, negative = inhibition | Potency
58 | CC(C)OC(C)C | -0.472% | –
59 | CCN(CC)c1ccc(C(=O)c2ccccc2C(=O)O)c(O)c1 | – | inactive
60 | CC(C)OC(=O)CCC(=O)OC(C)C | -2.14% | –
61 | O=C1c2ccccc2C(=O)C1c1nc2ccccc2c(Br)c1O | 0.291% | –
62 | CC(=O)[C@H]1CC[C@H]2[C@@H]3CCC4=CC(=O)CC[C@]4(C)[C@H]3CC[C@]12C | – | inactive
63 | CCCCCC[C@@H](O)C/C=C\CCCCCCCC(=O)OCC(O)CO (stereo partly specified) | -1.22% | –
64 | CN(C)c1ccncc1 | -0.458% | –
65 | COCCOCC(OC)OC | -0.504% [at 53 µM] | –
66 | O=C(O)CNCC(=O)O | -0.995% [at 10.5 µM] | –
67 | CCc1cccc(O)c1 | – | inactive
68 | CC(=O)OC1CCCCC1 | -1.87% | –
69 | C=C(C)C(=O)O | – | inactive
70 | O=C(NOCC1CC1)c1ccc(F)c(F)c1Nc1ccc(I)cc1Cl | 0.391% [at 53 µM] | –
71 | C1CSCCS1 | -1.5% | –
72 | CCN=C1C=CC(=C(c2ccc(N(CC)CC)cc2)c2ccc(N(CC)CC)cc2)c2ccccc21 | 2.97% | –
73 | CC(C)=CC1CC(C)CCO1 (stereo unspecified) | 0.716% | –
74 | O=[N+]([O-])c1ccc(CCO)cc1 | 0.167% | –
75 | CC(CCc1ccc(O)cc1)NCCc1ccc(O)c(O)c1 (stereo unspecified) | -1.76% [at 53 µM] | –
76 | Nc1ccccc1Nc1ccccc1 | 0.729% | –
